# According to PubChem BioAssay AID1347156 (National Center for Advancing Translational Sciences (NCATS), 2019):
# Results filed as inconclusive are left out. Active and inactive are the calls of the source. Calls follow the shape of the dose curve; as a rule, active = well fitted cell-killing curve with a large enough effect; inconclusive = small, poorly fitted or top-dose-only effect; inactive = flat fitted curve, though single readings scatter.
# Test: DAPI mCherry counterscreen qHTS for Zika virus inhibitors; also: nearly all actives have a fitted effect of over 55% in size
# Settings: Vero cells, DAPI nuclear count cytotoxicity, imaging 48-72 h, infected with Zika reporter virus, MOI 1; series mostly up to 32.6 µM
# Outline: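 Imaging read-out after fixation and Hoechst nuclear staining: percent infection from mCherry-positive cells (above 3 SD of negative controls) and nuclear counts. Setup: Vero cells pre-plated overnight, compound added, infected with ZIKV-mCherry (MOI 1), 48-72 hrs, 37 degrees C.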
# Potency is read from the fitted curve at half-maximal effect.
row,Compound,Potency
1,CC(=O)Oc1cc2c(c(C)c1OC(C)=O)CC=C1[C@@]2(C)CC[C@@]2(C)[C@H]3C[C@](C)(C(=O)O)CC[C@]3(C)CC[C@]12C,2.82 µM (active)
2,Cc1ccc([C@@H]2CC=C(C(=O)O)[C@H](c3ccc(C(C)(C)C)cc3)N2S(=O)(=O)c2ccc(C)cc2)cc1,31.6 µM (active)
3,O=C(O)c1cnn(-c2nc3cc(OC(F)(F)F)c(Cl)cc3[nH]2)c1,inactive
4,O=C(O)Cc1cccc(OCCCN(Cc2cccc(C(F)(F)F)c2Cl)CC(c2ccccc2)c2ccccc2)c1,15.8 µM (active)
5,COc1cccc(C(=O)Nc2ccc(C(=O)OCc3cc(=O)n4nc(C5CC5)sc4n3)cc2)c1,5.62 µM (active)
6,O=c1c(O)c(-c2ccc(O)c(O)c2)oc2cc(O)ccc12,inactive
7,O=C(Nc1c(C(=O)O)oc2ccccc12)c1ccc(C(F)(F)F)cc1,inactive
8,O=C(O)c1c(Sc2ccccc2)c2cc(Cl)ccc2n1Cc1ccc(Cl)cc1,12.6 µM (active)
9,C/C(=C\c1ccc(C(=O)O)cc1)c1ccc2c(c1)C(C)(C)CCC2(C)C,20 µM (active)
10,CC(C)C1=CCC(C)(O)C(OC2OC(CO)C(O)C(O)C2O)C1 (stereo not given),inactive
11,Cc1cccc(C(=O)Nc2ccc(C(=O)OCc3cc(=O)n4nc(C5CC5)sc4n3)cc2)c1,15.8 µM (active)
12,CCCCc1nn2c(=O)cc(COC(=O)c3ccc(NC(=O)c4ccccc4Cl)cc3)nc2s1,22.4 µM (active)
13,CCC(C)CCCCC(=O)NC(CCNCS(=O)(=O)O)C(=O)NC(C(=O)NC(CCNCS(=O)(=O)O)C(=O)NC1CCNC(=O)C(C(C)O)NC(=O)C(CCNCS(=O)(=O)O)NC(=O)C(CCNCS(=O)(=O)O)NC(=O)C(CC(C)C)NC(=O)C(CC(C)C)NC(=O)C(CCNCS(=O)(=O)O)NC1=O)C(C)O (stereo not given),inactive
14,Cc1cc(CN2CCN(c3c(Br)cnc4nc(-c5ccc(N6CCN(C)CC6)cc5)[nH]c34)CC2)no1,10 µM (active)
15,Nc1ncnc2c1ncn2[C@@H]1O[C@H](CSCC[C@H](N)C(=O)O)[C@@H](O)[C@H]1O,inactive
16,O=C(Nc1ccc(-c2ccc(Cl)c(Cl)c2)cc1)C1=C(O)c2ccccc2S(=O)(=O)N1,8.91 µM (active)
17,COc1cc2c(c(O)c1OC/C=C(\C)CC/C=C(/C)CCC=C(C)C)CN(C(CCC(=O)O)C(=O)O)C2=O (stereo not given),7.94 µM (active)
18,Cc1ccc(-c2nnc(Nc3ccc(S(N)(=O)=O)cc3)c3ccccc23)cc1S(=O)(=O)N1CCOCC1,inactive
19,Cc1ccc(S(=O)(=O)Nc2cc(SCC(=O)O)c(O)c3ccccc23)cc1[N+](=O)[O-],8.91 µM (active)
20,COc1cccc(-n2nc(C(=O)O)cc2-c2ccc(C3CCCCC3)c(Cl)c2)c1,35.5 µM (active)
